# NR3A LBD binder: modulators (binders) of human NR3A ligand-binding domain. NR3A LBD differential scanning fluorimetry, Tm shift; 0% = protein alone, 100% = glycine-bound protein. Tm shift relative to glycine control, % at 25 µM. 340,000 tested, 2.5% active;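 active means melting temperature shift of at least 10% of the positive control shift, at one fixed dose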
# ADAM17 inh: inhibitors of human ADAM17; AID 720648; 370,000 tested, 0.83% active; recombinant ADAM17, EDANS/DABCYL FRET peptide cleavage; P78536; inhibition, % at 6.95 µM;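 active means inhibition above the mean of compounds lying between control limits plus 3 SD, set per campaign, cut at about 8.5% in these data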;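 further: 0% = DMSO-only wells as the low control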
# Target sequence (P78536 215-824 limits assumed): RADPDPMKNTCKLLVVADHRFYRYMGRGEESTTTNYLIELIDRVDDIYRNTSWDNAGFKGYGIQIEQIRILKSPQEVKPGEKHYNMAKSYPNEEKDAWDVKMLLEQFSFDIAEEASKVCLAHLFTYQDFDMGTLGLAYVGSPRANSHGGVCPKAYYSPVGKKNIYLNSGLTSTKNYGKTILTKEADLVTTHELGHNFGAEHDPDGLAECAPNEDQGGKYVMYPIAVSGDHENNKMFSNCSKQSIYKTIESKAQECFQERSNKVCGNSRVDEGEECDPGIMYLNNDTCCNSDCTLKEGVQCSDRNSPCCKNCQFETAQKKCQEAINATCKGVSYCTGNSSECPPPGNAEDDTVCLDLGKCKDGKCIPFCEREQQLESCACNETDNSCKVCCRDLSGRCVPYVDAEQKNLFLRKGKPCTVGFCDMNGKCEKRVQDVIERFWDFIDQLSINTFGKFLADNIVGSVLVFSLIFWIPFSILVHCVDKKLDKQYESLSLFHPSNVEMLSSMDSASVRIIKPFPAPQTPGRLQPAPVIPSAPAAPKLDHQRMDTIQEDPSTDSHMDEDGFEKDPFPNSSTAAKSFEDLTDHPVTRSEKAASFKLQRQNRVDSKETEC
# aDG glyco act: increases alpha dystroglycan glycosylation; Pro5-aDG cells, alpha-DG glycosylation AlphaScreen (IIH6); 0% Pro5, 100% B10-LARGE cell signal; activation, % at 10 µM; 360,000 tested, 0.22% active;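 active means activation of at least 8% versus controls, or a plate z-score of at least 8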;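 further: Pro5 are CHO cells carrying HIG-tagged alpha-DG that lacks glycosylation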
# FAS TE block: FAS thioesterase (human) inhibition | 360,000 tested, 0.67% active | recombinant FAS-TE, OMFH fluorogenic substrate, fluorescence endpoint | inhibition, % at 15 µM | P49327 | AID 602261;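 active means compounds whose normalised, plate-corrected inhibition of enzyme fluorescence in the single-dose primary screen is 50% or more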;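 further: 0% = DMSO with enzyme and 100% = substrate without enzyme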
# ADAM10 inh: ADAM10 inhibition, QFRET primary screen; AID 720582; 370,000 tested, 0.62% active; inhibition, % at 7 µM; recombinant ADAM10, EDANS/DABCYL FRET peptide cleavage, 3 h; O14672;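 active means inhibition above a per-campaign cutoff equal to the mean of compounds falling between control-based bounds plus 3 SD, cut at about 20% in these data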;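 further: 0% = DMSO wells while the 100% control is not disclosed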
# An asterisk follows results filed as active; · = no result shown. Most compounds without a hit are left out; they make up all but 4% or so of the library.
SMILES,NR3A LBD binder,ADAM17 inh,aDG glyco act,FAS TE block,ADAM10 inh
COc1ccccc1CN1CC(C(=O)NCc2ccc(N3CCCC3=O)cc2)CCC1=O (configuration not stated),0,-5,0,-9,2
O=CN1CCN(c2c([N+](=O)[O-])c(=O)oc3ccccc23)CC1,0,4,0,5,2
CC1=C(C)C(=O)C(N2CCOCC2)=CC1=O,-1,1,5.3*,-9,-2
Cc1nn2c(N3CCN(C4CCCC4)CC3)cc(C(C)(C)C)nc2c1-c1ccccc1,13*,-6,0,5,-6
CC(=O)Nc1sc(C)c(C)c1C(=O)Nc1ccc(C)cc1,2,-1,0,0,0
Cc1ccc(S(=O)(=O)N/N=C/c2cc([N+](=O)[O-])ccc2O)cc1[N+](=O)[O-],21*,-5,0,48,-4
CCn1c(C)cs/c1=N\S(=O)(=O)c1ccccc1,-1,2,0,-5,-2
O=[N+]([O-])c1ccc2nc(-c3ccc(Cl)cc3)[nH]c2c1,28*,-22,1,17,-85
O=C(NCCOc1ccccc1)c1ncn[nH]1,10*,1,0,-11,9
CCOC(=O)C1=C(Nc2ccccc2)CC(C)(O)C(C(=O)OCC)C1c1ccc(Br)cc1 (configuration not stated),-1,0,0,21,-4
C=CCn1c(O)c(N=Nc2ccccc2)c2ccccc21,2,0,0,7,3
CC12CCC(C(=O)NNc3ccccc3)(OC1=O)C2(C)C (configuration not stated),-3,-5,0,-2,-9
O=C(N/N=C/c1c[nH]c2c1ccc1ccccc12)c1ccc([N+](=O)[O-])cc1,39*,6,0,-2,8
CN(c1ccc(C(=O)Nc2ccccc2C(=O)N2CCCC2)cc1)S(C)(=O)=O,15*,-3,-1,-3,-5
Cn1c(O)c(N=NC(=N)N)c2ccccc21,-1,1,0,-5,5
NC(=O)C1=C[C@H](c2ccc3c(c2)OCO3)C[C@H](OCc2ccc(CO)cc2)O1,3,-3,0,-6,8
O=C(O)C(S)C(S)C(=O)O (configuration not stated),3,·,0,-1,·
O=[N+]([O-])c1cccc(-c2ccc(/C=N/NC(=S)Nc3cccc(F)c3)o2)c1,28*,1,0,24,1
C=CCOC(=O)C1=C(C)NC(SCC(=O)Nc2ccc(C)c(Cl)c2)=C(C#N)C1c1ccco1 (configuration not stated),20*,-1,2,5,9
O=C(O)c1ccccc1NS(=O)(=O)c1ccc(N/N=C/c2ccc(O)c(O)c2)c([N+](=O)[O-])c1,16*,7,0,37,12
Cc1nccnc1Sc1ccccc1,-1,2,0,0,-3
CCOC(=O)C1=C(C)Nc2sc(C(=O)c3ccc(F)cc3)c(N)c2C1c1ccc(C(=O)OC)cc1 (configuration not stated),13*,6,1,19,10
O=c1c(CN2CCN(Cc3ccccc3)CC2)coc2ccc(Cl)cc12,1,-3,0,-1,-5
COCCNC(=O)CSc1nnc(-c2ccc(C)cc2)c(-c2ccc(C)cc2)n1,-2,-3,0,10,5
O=C(COC(=O)C1CC2C=CC1C2)Nc1c(Br)cc([N+](=O)[O-])cc1Br (configuration not stated),-5,-5,0,22,-5
CCc1ccc(Nc2nnc(SCC(=O)Nc3sccc3C(N)=O)s2)cc1,10*,3,0,8,7
Oc1c(/C=N/Nc2cccc3cccnc23)ccc2ccccc12,32*,-6,0,29,-19
Cc1sc2ccccc2c1CNC[C@H]1O[C@@H](n2cnc3c(N)ncnc32)[C@H](O)[C@@H]1O,0,-4,0,-4,-15
CCOc1ccccc1NC(=O)c1ccc2[nH]c(C)c(C)c2c1,-10,-8,0,0,-14
Fc1ccccc1-c1nc(-c2ccc(Cl)cc2)no1,21*,0,0,6,-1
